Most compounds without a hit are left out; they make up all but 3% or so of the library.
PMP22 txn prim = Cell-based coincidence reporter assay to measure PMP22 gene transcription in S16 Pmp22-F2sN cells - Primary screen; 2% of 43,000 active; S16 Pmp22-F2sN Schwann cells, FLuc/NLuc coincidence luminescence, 24 h; Potency, µM (doses to about 57.5 µM), hits mostly inhibitors; AID 1508649, 2021; active means clear falling dose curves in both reporters; inconclusive means both reporters move, but less clearly or upward; inactive means either reporter flat; the % is the NLuc reporter signal
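S16 Schwann cells carrying FLuc/NLuc coincidence reporter in the Pmp22 3' UTR treated with compound 24 h at 37C; FLuc then NLuc luminescence read sequentially by dual-luciferase reagents.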
p53null 39C tox = qHTS Screen for Compounds that Selectively Target Cancer Cells with p53 Mutations: Cytotoxicity of p53 Null Cells at the Nonpermissive Temperature | AID 904, 2007 | Potency, µM (top dose mostly 46.1 µM), most hits filed as cytotoxic | 0.97% of 55,000 active | H1299 p53-null (neo) cells, 39C, ATPlite viability, 24 h; further: nearly all actives have a fitted effect of over 50% in size
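Cells seeded at 600/well, 37C overnight. Compound added (up to 46 uM), plates shifted to 39C for 24 hr. ATPlite added, luminescence read after 20 min at room temperature.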
S16 viability = Cell viability qHTS assay in S16 Pmp22-F2sN cells. S16 Pmp22-F2sN Schwann cells (luciferase reporters placed in the Pmp22 gene) viability, CellTiter-Glo, 24 h. 0.48% of 43,000 active. Potency, µM (series often up to 57.5 µM), actives largely listed as cytotoxic; further: nearly all actives have a fitted effect of over 65% in size
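Luminescence from CellTiter-Glo, read by CCD camera after a 15 min room-temperature incubation, served as the viability signal. Reporter Schwann cells (S16 Pmp22-F2sN) had been treated with pin-transferred compounds for 24 h at 37C.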
pS6 MEF inh = Acumen qHTS Assay for Inhibitors of the mTORC1 Signaling Pathway in MEF (Tsc2-/-, p53-/-) Cells: Sytravon; 0.78% of 44,000 active; Tsc2-/- p53-/- MEF, phospho-rpS6 immunofluorescence/PI, 24 h; Potency, µM (highest dose often 38.3 µM), most hits filed as inhibitors; further: nearly all actives have a fitted effect of over 50% in size
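Readout is phospho-S6 Alexa 488 signal normalized to PI per well, reported as % active cells with thresholds set from rapamycin (7.5 nM) and DMSO controls. Cells: Tsc2-/-, p53-/- MEFs, 24 hrs compound at 37 C; PI cell number serves as viability.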
p53null 32C tox = qHTS Screen for Compounds that Selectively Target Cancer Cells with p53 Mutations: Cytotoxicity of p53 Null Cells at the Permissive Temperature; 0.62% of 55,000 active; Potency, µM (series often up to 46.1 µM), hits mostly cytotoxic; H1299-neo p53 null cells, ATP luminescence, 24 h, 32C; further: nearly all actives have a fitted effect of over 55% in size
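H1299-neo (p53 null) cells, 600/well, treated 24 h at 32C with compound up to 46 uM; ATPlite luminescence viability, normalized to DMSO and 100 uM tamoxifen; AC50 by Hill fit.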
SKOV3 invasion = Primary qHTS assay for Inhibitors of ovarian cancer metastasis using an organotypic tumor microenvironment (TME) model; Potency, µM (series often up to 45.8 µM), actives largely listed as inhibitors; 0.1% of 46,000 active; AID 1963576, 2024; SKOV3ip1-GFP adhesion/invasion on 3D omental model, fluorescence; further: nearly all actives have a fitted effect of over 65% in size
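qHTS, 4-pt dose (0.36-46 umol/L); SKOV3ip1-GFP, 1,200 cells/well, no FBS; primary omental fibroblast/mesothelial co-culture 48 h pre-grown; 2 h RT + 16 h 37 C; PBS wash, 4% PFA; GFP count 488/509 nm.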
A number is an active result; – = inactive; ? = inconclusive; · = no result given. Unless noted, the call rests on the fitted dose curve; in most records, active means well fitted curve in the direction sought with a large enough effect; inconclusive means small, poorly fitted or top-dose-only effect, or another doubt; inactive means no such curve, though single readings can be large; an effect the other way counts as inactive or inconclusive.

SMILES | PMP22 txn prim | p53null 39C tox | S16 viability | pS6 MEF inh | p53null 32C tox | SKOV3 invasion
CCN(C(=O)c1ccco1)c1nnc(-c2ccc(OC)cc2)s1 | · | 13µM | · | · | ? | ·
CCN(C(=O)C1CCN(S(=O)(=O)c2cc(Br)cc3c2N(C(C)=O)CC3)CC1)c1cccc(C)c1 | 8.9µM | – | ? | – | – | –
Cc1nn(-c2ccccc2)c2sc(C(=O)Nc3ccccc3Br)cc12 | – | – | – | – | – | –
FC(F)(F)c1ccc(C=Cc2nc(COc3ccc(CCCCn4ccnn4)cc3)co2)cc1 | · | · | · | · | · | –
COc1ccc(C(=O)Nc2noc3ccccc23)cc1 | – | 6.31µM | – | – | 3.16µM | –
Cc1ccc2occ(CC(=O)Nc3ccc(Cl)c(C(F)(F)F)c3)c2c1 | ? | 15.8µM | ? | 11.7µM | – | –
CCOc1ccc(S(=O)(=O)Nc2cccc(-c3ccc(N4CCC(C)CC4)nn3)c2)cc1 | · | ? | · | – | ? | ?
Cc1nn2cc(-c3ccc(OC(C)C)cc3)nc2s1 | ? | 13µM | – | – | 16µM | –
O=C(Oc1ccc(Cl)cc1)c1cc(-c2ccc3c(c2)OCCO3)on1 | – | – | – | – | – | –
Cc1ccc(C)c(NC(=O)CSc2nnc3[nH]c(=O)cc(-c4ccccc4)n23)c1 | ? | ? | – | – | 1.58µM | –
CCc1ccc(C(=O)c2cnc3ccc(F)cc3c2S(=O)(=O)c2ccccc2)cc1 | ? | – | – | 11.7µM | – | –
Cc1cc(Nc2cccc(C(F)(F)F)c2)nc2ccc(NC(=O)c3cccc(Cl)c3)cc12 | ? | 12.6µM | – | ? | – | –
CC(C)c1ccc(S(=O)(=O)/N=C2/C=C(Sc3ncn[nH]3)C(=O)c3ccccc32)cc1 | · | · | · | · | 6.3µM | ·
C1Cc2[nH]nc(-c3nn[nH]n3)c2C1 | · | · | · | · | · | –
CCN(CC)c1ccc(-c2nc(-c3ccccn3)no2)cc1[N+](=O)[O-] | ? | – | – | – | – | –
Cc1ccc(CNC(=O)c2ccc(Cn3c(=O)c4ccccc4n(CC(=O)Nc4ccc(C)cc4)c3=O)cc2)cc1 | ? | – | ? | – | – | –
c1ccc(-c2cc(-c3ccccc3)c3c(n2)-c2ccccc2OC3)cc1 | – | · | – | – | · | –
CC(=O)NCCC(=O)N[C@@H](CCC(N)=O)C(=O)N[C@@H](CO)C(=O)N[C@@H](CCC(N)=O)C(=O)N[C@@H](CCC(N)=O)C(=O)N[C@H](C(=O)N[C@@H](Cc1ccccc1)C(=O)N[C@]1(C)CCCCCCC=CCCC[C@@](C)(C(=O)N[C@@H](CCC(N)=O)C(=O)N[C@@H](CC(N)=O)C(N)=O)NC(=O)[C@H](CC(C)C)NC(=O)[C@H](CC(C)C)NC(=O)[C@@H](CCCNC(=N)N)NC(=O)[C@H](Cc2c[nH]c3ccccc23)NC(=O)[C@H](CC(C)C)NC(=O)[C@H](CC(N)=O)NC1=O)[C@H](C)O | · | · | · | · | · | –
O=C1NC(=O)C(=Cc2ccc3nccc(-c4ccncc4)c3c2)S1 | · | · | · | · | · | –
O=C(CCN1CCN(C(=O)OCc2cc(Cl)cc(Cl)c2)CC1)c1ccc2[nH]c(=O)oc2c1 | · | · | · | · | · | –
N#Cc1c(C(F)(F)F)cc(-c2cccs2)nc1SCC(=O)Nc1cccc(Br)c1 | – | ? | – | 11.7µM | – | –
Cc1ccc(/C=C/C(=O)Nc2ccccc2C(N)=O)o1 | – | 10µM | ? | – | 13µM | –
O=C(NCC(c1cccnc1)N1CCc2ccccc2C1)C(=O)Nc1ccccc1 (stereo not given) | – | – | – | – | – | –
CC(C)c1ccc(C2=CC(c3cccc(Cl)c3)n3c(nc4ccccc43)N2)cc1 (stereo not given) | ? | ? | – | – | 22.4µM | –
O=S(=O)(Nc1cccc(-c2ccc(N3CCCCC3)nn2)c1)c1cccc(F)c1 | · | 10µM | · | – | ? | –
COc1cccc(N2CCN(S(=O)(=O)c3ccc(-c4cnc(C5CC5)o4)cc3)CC2)c1 | ? | – | 16µM | – | – | –

Compound activity (PubChem)
